High-throughput results from PubChem.
The list is not random: actives were taken first. Their share in the collection is about 2.4%.
D2 PAM-1 = potentiates the human D2 dopamine receptor allosterically; DiscoveRx D2 beta-arrestin cells, luminescence, 90 min; 100% = 57 uM dopamine signal; potentiation, % (test concentration not listed); 360,000 compounds, 0.23% hits; AID 624464; in the data active means potentiation above about 50%; inconclusive means mostly about 30% to 49%
Target sequence (P14416 whole entry, looked up): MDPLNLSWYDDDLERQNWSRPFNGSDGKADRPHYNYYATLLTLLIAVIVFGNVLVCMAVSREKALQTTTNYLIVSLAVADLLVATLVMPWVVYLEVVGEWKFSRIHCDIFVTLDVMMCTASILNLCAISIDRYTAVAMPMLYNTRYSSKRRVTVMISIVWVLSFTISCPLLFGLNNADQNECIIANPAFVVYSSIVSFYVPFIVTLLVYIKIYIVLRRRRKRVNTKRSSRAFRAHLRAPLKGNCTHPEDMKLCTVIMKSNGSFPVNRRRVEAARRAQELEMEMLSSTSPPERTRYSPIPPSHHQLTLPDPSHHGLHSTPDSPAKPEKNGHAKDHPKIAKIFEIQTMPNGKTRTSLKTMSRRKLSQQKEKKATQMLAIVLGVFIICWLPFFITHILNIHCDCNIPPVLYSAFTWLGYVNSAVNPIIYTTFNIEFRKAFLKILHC
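PathHunter D2 cells, attached overnight at 37 deg C, received compound in DMSO plus dopamine at EC20 (50 nM final) for 90 min at 37 deg C. Beta-arrestin recruitment was read as luminescence after 1 h with detection reagent at ambient temperature.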
D2 PAM-2 = positive allosteric modulators of human D2 dopamine receptor | P14416 | HEK293 T-REx D2, calcium flux, EC20 dopamine potentiation | potentiation, % at 10 µM | 340,000 compounds, 0.34% hits;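 active means potentiation over 3 SD above the plate norm, cut at about 30% in these data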; further: 0% is about no effect
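Potentiation of an EC20 dopamine calcium response measured kinetically over 180 s, after a preceding 180 s compound-only read flagging agonists. Cells: inducible Hek293 Trex D2 line, 4000/well, cultured overnight at 30 C before dye loading.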
D2 antagonist = antagonists of human D2 dopamine receptor; HEK293 TREx D2 cells, calcium flux, dopamine EC80; inhibition, % at 10 µM; 340,000 compounds, 2% hits; in the data active means inhibition above about 30%; inactive means below that, where a call was filed; further: 0% is about no effect
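Tetracycline-induced HEK293 T-REx cells expressing D2 force-coupled to calcium signalling were dye-loaded, exposed to compound for 180 s, then challenged with an EC80 of dopamine; calcium flux was followed kinetically for a further 180 s.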
D2 ag-1 = agonists of human D2 dopamine receptor (beta-arrestin). activation, % (concentration not given with the values). DiscoveRx PathHunter D2 beta-arrestin, luminescence, 90 min; 100% = 57 uM dopamine signal. 360,000 compounds, 0.084% hits; in the data active means activation above about 40%; inconclusive means between about 15% and that limit
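DiscoveRx PathHunter D2 beta-arrestin cells (2,100/well) attached overnight, then compound-stimulated 90 min at 37 C in HBSS/10 mM HEPES/0.1% Tween-20 buffer; beta-galactosidase complementation read by luminescence after 1 h at ambient temperature. Dopamine 57 uM final (EC100) as control.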
D2 ag-2 = activates the human D2 dopamine receptor; P14416; HEK293 T-REx D2 cells, calcium flux agonist mode; 340,000 compounds, 0.53% hits; activation, % at 2 µM;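 active means activation over 3 SD above normal in the single-dose calcium agonist read, cut at about 30% in these data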; further: 0% is about no effect
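Tetracycline-induced HEK293 Trex cells with D2 receptor force-coupled to calcium signaling, plated overnight at 30 C and loaded with no-wash calcium dye. Calcium flux read kinetically for 180 s after compound addition; responses flag agonists.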
* = called active by the depositor; ? = inconclusive; . = no result given.

SMILES | D2 PAM-1 | D2 PAM-2 | D2 antagonist | D2 ag-1 | D2 ag-2
Cc1ccc(/C=C/C(=O)N2CCC(c3nc4ccccc4o3)CC2)cc1 | . | 3.3 | . | . | -1.7
CCCCCCC(O)(c1ccc(OC)cc1)C(CN1CCOCC1)c1ccccc1 (configuration not stated) | -15.6 | 4.7 | 30.7* | -3.4 | 0.9
O=C(Nc1ccc(Cl)cc1)N1CCC(c2nc(-c3ccccc3Cl)no2)CC1 | -16.0 | 0.5 | 31.2* | 3.1 | 0.3
COc1ccc(S(=O)(=O)c2cn(Cc3ccccc3)c3cc(N4CCCC4)c(F)cc3c2=O)cc1 | . | 3.6 | . | . | -0.5
CCn1c(CN2CCC(C)CC2)nc2cc(NC(=O)COc3ccc([N+](=O)[O-])cc3)ccc21 | . | -38.8 | . | . | .
COc1ccccc1C(=O)N/N=C/C(C)=C/c1ccccc1 | -29.3 | -12.7 | 74.6* | 3.5 | 0.2
Cc1nc2c(C(=O)NCc3ccccc3Cl)c[nH]n2c(=O)c1Cc1cccc(Cl)c1 | . | -4.7 | . | . | .
Cc1ccc(NC(=O)C2CCN(S(=O)(=O)c3cccc4nonc34)CC2)cc1 | 1.9 | -5.7 | . | 5.1 | .
COc1cccc(NC(=O)C2CCCN(c3nnc(-n4c(C)ccc4C)s3)C2)c1 (configuration not stated) | . | -4.7 | . | . | 0.2
Cc1cc(=O)n(CC(=O)NC(C)c2ccccc2)c2c1c(C)nn2C (configuration not stated) | . | -5.3 | . | . | -0.8
O=S(=O)(c1ccc2nc(-c3ccco3)c(-c3ccco3)nc2c1)N1CCOCC1 | 56.0* | 16.5 | -1.5 | 3.6 | -1.7
COc1cc(-c2nc(-c3ccc(C)nc3OC)no2)cc(OC)c1OC | . | -8.2 | 1.5 | . | 1.4
Cc1cc(OCC(=O)OCC(=O)N2CCc3ccccc3C2)ccc1Cl | 1.0 | 36.3* | 23.6 | -1.8 | 0.5
C=CCN(CC=C)Cc1c(C)[nH]c2c(C)c(C)ccc2c1=O | -6.2 | 31.5* | 5.9 | -3.7 | -0.2
O=C1CCNc2cc3ccccc3cc21 | 55.4* | 28.1 | 5.9 | 14.9 | -0.5
CCOc1ccc(NC(=O)CN2CCN(c3ccccc3C)CC2)cc1S(=O)(=O)N1CCCC1 | -27.8 | -26.4 | 34.7* | -0.5 | 0.6
CCN1CCN(C2=C(NS(=O)(=O)c3ccc(NC(C)=O)cc3)C(=O)c3ccccc3C2=O)CC1 | -16.8 | -1.9 | 4.2 | 10.7 | 0.4
O=[N+]([O-])c1ccc(Cl)c(S(=O)(=O)N2CCCCCC2)c1 | 70.5* | 10.3 | -5.1 | 0.1 | -0.3
COc1ccccc1CNC(=O)CCNS(=O)(=O)c1ccc2c(c1)oc(=O)n2C | -5.8 | -18.6 | 67.0* | -0.1 | -2.7
CCOC(=O)c1cc2c(=O)n3ccccc3nc2n(CCCOC)c1=NC(=O)c1cc2ccccc2o1 | . | 6.3 | . | . | -0.8
O=C(O)CC(NC(=O)Cc1ccc(Cl)cc1)c1ccco1 (configuration not stated) | -1.8 | 38.9* | -9.9 | -2.1 | -1.5
O=C(NNC(=S)Nc1ccccc1Cl)c1ccccc1Br | -33.6 | 0.8 | 53.4* | -9.9 | 0.7
CC(=O)/C(C[N+]1(C)CCCCC1)=N\O | -14.6 | . | 44.1* | 0.6 | -0.4
COc1ccc2ccccc2c1/C=N/NC(=O)c1nnn(-c2nonc2N)c1C(C)C | -28.8 | -5.6 | 34.7* | -0.1 | 0.6
CC(=O)N1CCN(Cc2nc3cc([N+](=O)[O-])ccc3n2C)CC1 | -6.4 | . | . | 0.4 | .
SMILES | D2 PAM-1 | D2 PAM-2 | D2 antagonist | D2 ag-1 | D2 ag-2
CCNc1c2c3c(cccc3n(C)c1=O)C(=O)c1ccccc1-2 | -4.6 | -8.8 | 21.4 | -0.3 | 112.1*
CCCCOC(=O)c1ccc(NC(=O)Cc2coc3c(C)c(C)ccc23)cc1 | . | 8.5 | . | . | 3.2
Cn1c(-c2ccc(CN3CCCCC3)o2)nc2ccccc21 | -42.4 | -21.1 | 33.8* | -4.7 | -0.3
CCOc1ccc(OCc2cccc(C(=O)O)c2)cc1 | -1.3 | -1.4 | -16.2 | 2.8 | -0.4
COc1ccc2ncc3c(-c4ccc(C)c(C)c4)nn(CC(=O)Nc4ccccc4)c3c2c1 | . | -5.3 | . | . | -1.5
COC(=O)C1=C(C)OC(N)=C(C#N)C1c1cc2cc(C)ccc2nc1Cl (configuration not stated) | -12.5 | 1.4 | -4.3 | -8.5 | 0.3
CCOC(=O)CN1C(=O)C(Sc2n[nH]c(-c3cccc(C)c3)n2)CCc2ccccc21 (configuration not stated) | -21.9 | -22.1 | -13.4 | -0.1 | -0.5
O=C(c1cnc(N2CCCCC2)c2ccccc12)N1CCN(c2cccc(Cl)c2)CC1 | . | 12.5 | . | . | -0.1
CN(C)CCN(Cc1ccc(Cl)cc1)c1ccccn1 | -22.5 | -21.2 | 59.1* | -2.7 | 0.7
CC(C)OCCCNc1ncnc2c1nc1n2CCCC1 | -2.7 | 13.1 | 32.5* | -2.2 | -0.1
CCN(CC)S(=O)(=O)c1cccc(C(=O)NCC2(N3CCOCC3)CCCCC2)c1 | -1.8 | 3.5 | 39.1* | -4.0 | 0.0
O=C1C=C(c2ccc3ncccc3c2)C[C@@H](c2ccc(Cl)cc2)C1 | -3.4 | 16.9 | -7.9 | -2.3 | 0.7
COC(=O)c1cc(C(=O)OC)cc(-n2c(C)cc(C(=O)CC#N)c2C)c1 | -0.6 | 13.5 | 32.7* | -1.6 | -0.5
O=C1CN(C(=O)COc2ccc(Cl)cc2Cl)c2ccccc2N1 | 2.6 | -3.9 | 30.2* | -1.6 | 0.9
CCOC(=O)c1[nH]cnc1C(=O)N1CCN(C(=O)OC(C)(C)C)CC1 | -7.8 | -1.3 | 31.5* | -2.6 | 0.3
O=C(CSc1nc2c([nH]c3ccccc32)c(=O)n1-c1ccccc1)N1CCc2ccccc21 | . | 2.2 | . | . | .
CC(C)c1ccc(NC(=O)[C@H](NC(=O)[C@@H]2Cc3ccccc3CN2)c2ccccc2)cc1 | -19.0 | -11.0 | 32.7* | -2.6 | -0.5
COc1cc(Cl)c(C)cc1NC(=O)c1cc(CN2CCOCC2)on1 | . | -5.6 | . | . | .
O=C(Nc1cccc(C(=O)N2CCN(c3ccccc3)CC2)c1)c1nsc2ccccc12 | . | 12.2 | . | . | -0.2
Cc1cccc(OCC(=O)Nc2ccc3nc(C)sc3c2)c1 | -5.3 | 33.6* | -6.7 | -3.3 | -0.9
O=C(O)CCC(=O)Nc1ccc(C(=O)N2CCCCC2)cc1 | -10.2 | 32.6* | 6.4 | -2.9 | -0.9
Cc1nn(C(C)(C)C)c(OC(=O)c2c(F)cccc2F)c1Sc1ccccc1 | . | 10.5 | . | . | -0.9
COc1ccc(-n2nnnc2SCC(=O)c2cccc(OC)c2)cc1 | -0.5 | -4.6 | 14.1 | -0.6 | 1.0
CC(C)c1ccc(-c2nc(N3CCCC3)nc3n[nH]c(N)c23)cc1 | -5.7 | 44.3* | 2.4 | -0.9 | -0.1
COC(=O)c1c(C)[nH]c(C(=O)C(C)Sc2nnc(-c3cc(OC)c(OC)c(OC)c3)o2)c1C (configuration not stated) | -9.0 | 4.9 | 32.1* | -1.3 | -1.4
COc1ccc(-c2noc(N3CCC(C(=O)N4CCN(c5cccc(OC)c5)CC4)CC3)n2)cc1 | . | -4.2 | . | . | 0.4
O=C1CC(NS(=O)(=O)c2ccc([N+](=O)[O-])cc2)CN1c1cccc(F)c1 (configuration not stated) | 21.9 | 42.3* | -7.2 | 7.5 | 0.3
